Measurements from PubChem BioAssay.
For some of these results: Entries with a potency or affinity are not part of this list. The source made the active and inactive calls.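 Rule for the calls, unless noted: active = calcium signal ratio cut to more than 3 SD under the fully stimulated control mean yet still positive, in both repeats and the primary screen; inactive = the rest.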

Columns and labels:
[1] = system: TRPC4 beta (transient receptor potential cation channel C4), mouse; experiment: TRPC4 cation channel opening, retest – cell-based, Fluo4 calcium, HEK293 TRPC4beta/mu-opioid, duplicates, 10 µM, confirmation (AID 2426;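 active = fluorescence ratio normalized to control raised more than 50% in primary screen plus both repeat runs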); conditions: Fluo4 calcium fluorescence, at 10 µM; stronger effect = higher value
[2] = system: transient receptor potential cation channel C4 beta (TRPC4), mouse; experiment: TRPC4 cation channel opening, second retest – cell-based, second round, Fluo4, HEK293 TRPC4beta/mu-opioid, 1 µM, confirmation (AID 2461;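 active = primary screen active and over 50% activation in each of two duplicate runs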); conditions: Fluo4 calcium fluorescence, at 1 µM; stronger effect = higher value
[3] = system: TRPC4 (transient receptor potential cation channel C4 beta), mouse; experiment: potentiation of DAMGO EC20 TRPC4 response – cell-based, second round, Fluo-4, HEK293 TRPC4beta/mu-opioid, 1 µM, confirmation (AID 2554;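 active = primary screen hit whose fluorescence ratio, in both repeats, exceeds the weak agonist control mean by 3 SD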); conditions: DAMGO EC20, Fluo-4 calcium flux, at 1 µM; stronger effect = higher value
[4] = system: TRPC4 beta (transient receptor potential cation channel C4), mouse; experiment: potentiation of DAMGO EC20 TRPC4 response – cell-based, Fluo-4, HEK293 TRPC4beta/mu-opioid, confirmation (AID 2555;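 active = primary screen hit whose calcium fluorescence ratio, in both repeats, exceeds the weak agonist control mean by 3 SD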); conditions: DAMGO EC20, Fluo-4 calcium flux, at 10 µM; stronger effect = higher value
[5] = target: Short transient receptor potential channel 4 (Mus musculus) (UniProt Q9QUQ5); experiment: blockers of DAMGO-evoked TRPC4 calcium flux – cell-based, Fluo4, HEK293 TRPC4beta/mu-opioid, confirmation (AID 2636;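 active = calcium signal cut by more than 3 SD below the full-agonist control yet still positive, in both repeats and the earlier primary screen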); conditions: at 10 µM; stronger effect = higher value
Chain of Short transient receptor potential channel 4 (Mus musculus) (Q9QUQ5 whole entry, looked up): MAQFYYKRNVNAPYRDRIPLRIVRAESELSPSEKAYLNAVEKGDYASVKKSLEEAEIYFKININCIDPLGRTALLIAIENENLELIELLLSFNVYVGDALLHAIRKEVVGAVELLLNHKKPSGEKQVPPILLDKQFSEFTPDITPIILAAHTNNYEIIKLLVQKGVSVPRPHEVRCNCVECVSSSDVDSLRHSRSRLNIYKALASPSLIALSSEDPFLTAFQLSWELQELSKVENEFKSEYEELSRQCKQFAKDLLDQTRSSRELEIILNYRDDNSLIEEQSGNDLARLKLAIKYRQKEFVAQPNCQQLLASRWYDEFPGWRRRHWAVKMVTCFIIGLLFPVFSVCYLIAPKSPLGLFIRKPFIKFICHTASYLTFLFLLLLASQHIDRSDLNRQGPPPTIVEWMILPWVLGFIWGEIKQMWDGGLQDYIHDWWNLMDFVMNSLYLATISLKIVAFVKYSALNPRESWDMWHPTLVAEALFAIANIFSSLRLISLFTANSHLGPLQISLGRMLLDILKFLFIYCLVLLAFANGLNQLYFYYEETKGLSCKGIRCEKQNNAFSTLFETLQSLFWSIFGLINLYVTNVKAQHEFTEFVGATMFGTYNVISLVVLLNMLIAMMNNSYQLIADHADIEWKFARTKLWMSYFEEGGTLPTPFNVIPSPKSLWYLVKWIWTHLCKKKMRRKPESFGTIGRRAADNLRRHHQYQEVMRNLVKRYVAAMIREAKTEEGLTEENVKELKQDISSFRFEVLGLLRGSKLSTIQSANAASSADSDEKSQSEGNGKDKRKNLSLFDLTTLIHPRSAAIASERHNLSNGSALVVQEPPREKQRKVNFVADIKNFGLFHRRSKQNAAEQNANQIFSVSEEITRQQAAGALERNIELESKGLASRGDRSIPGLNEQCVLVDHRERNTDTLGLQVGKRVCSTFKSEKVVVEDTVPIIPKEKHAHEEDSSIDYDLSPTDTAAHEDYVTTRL

[6] = target: Short transient receptor potential channel 4 (Mus musculus) (UniProt Q9QUQ5); experiment: blockers of DAMGO-evoked TRPC4 calcium flux – cell-based, second round, Fluo4, HEK293 TRPC4beta/mu-opioid, 1 µM, confirmation (AID 2637); conditions: at 1 µM; stronger effect = higher value;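 for inhibition: percent of integrated ratio relative to wells lacking test compound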
[7] = target: Short transient receptor potential channel 4 (Mus musculus) (UniProt Q9QUQ5); experiment: calcium entry via TRPC4 opening agents – cell-based, HEK293 TRPC4/mu-opioid, Fluo-4 calcium, dose response (AID 434937;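 active = primary screen activator hit with a dose response curve and TRPC4 channel activation at any tested dose; inactive = no activation, no dose response, or not a primary hit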)
[8] = target: Short transient receptor potential channel 4 (Mus musculus) (UniProt Q9QUQ5); experiment: potentiation of DAMGO-evoked TRPC4 calcium signal – cell-based, HEK293 TRPC4/mu-opioid, Fluo-4 calcium, EC20 DAMGO, dose response (AID 434941;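 active = earlier screen potentiator hit that boosts the TRPC4 ion channel at some dose, with a dose response; inactive = no potentiation, no dose response, or not a prior hit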;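 note: calcium entry triggered by an EC20 dose of DAMGO at the co-expressed mu-opioid receptor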)
[9] = target: Short transient receptor potential channel 6 (Mus musculus) (UniProt Q61143); experiment: TRPC6 blockade by TRPC4 inhibitor hits – cell-based, HEK293, membrane potential dye, duplicate, selectivity assay for TRPC4 inhibitor project, confirmation (AID 434948;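 active = active in primary screen and both duplicates, each dropping signal beyond three positive-control SD with fluorescence still positive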); conditions: HEK293 TRPC6, membrane potential dye fluorescence, at 10 µM, stimulated with maximal-effect acetylcholine; stronger effect = higher value
Chain of Short transient receptor potential channel 6 (Mus musculus) (Q61143 whole entry, looked up): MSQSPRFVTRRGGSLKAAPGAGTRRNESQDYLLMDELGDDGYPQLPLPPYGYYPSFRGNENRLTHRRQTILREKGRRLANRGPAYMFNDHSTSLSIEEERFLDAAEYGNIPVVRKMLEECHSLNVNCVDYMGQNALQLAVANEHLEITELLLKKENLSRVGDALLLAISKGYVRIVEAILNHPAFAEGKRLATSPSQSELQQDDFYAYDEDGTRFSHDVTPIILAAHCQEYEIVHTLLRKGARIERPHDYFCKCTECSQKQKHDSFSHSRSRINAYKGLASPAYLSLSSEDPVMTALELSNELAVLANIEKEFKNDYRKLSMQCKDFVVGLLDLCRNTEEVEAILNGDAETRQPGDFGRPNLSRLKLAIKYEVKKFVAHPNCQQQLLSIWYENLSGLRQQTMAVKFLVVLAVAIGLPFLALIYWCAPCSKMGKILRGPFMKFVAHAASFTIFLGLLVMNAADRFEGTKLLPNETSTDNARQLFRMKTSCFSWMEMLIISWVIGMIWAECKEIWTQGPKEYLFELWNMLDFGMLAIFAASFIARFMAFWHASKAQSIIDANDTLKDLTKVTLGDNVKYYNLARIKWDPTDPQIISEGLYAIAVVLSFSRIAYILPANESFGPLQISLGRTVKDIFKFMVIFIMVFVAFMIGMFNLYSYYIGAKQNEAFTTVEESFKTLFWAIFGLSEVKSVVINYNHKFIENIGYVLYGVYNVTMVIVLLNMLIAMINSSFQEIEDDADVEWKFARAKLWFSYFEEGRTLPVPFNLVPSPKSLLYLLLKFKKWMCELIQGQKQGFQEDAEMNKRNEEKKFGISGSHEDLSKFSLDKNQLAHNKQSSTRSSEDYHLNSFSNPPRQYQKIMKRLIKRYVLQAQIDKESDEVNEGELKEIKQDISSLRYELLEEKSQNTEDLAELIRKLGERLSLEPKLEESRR

[10] = target: Short transient receptor potential channel 6 (Mus musculus) (UniProt Q61143); experiment: TRPC6 opening by TRPC4 activator hits – cell-based, HEK293, membrane potential dye, duplicate, selectivity assay for TRPC4 activator project, confirmation (AID 434950;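 active = membrane potential signal rise above negative control mean plus 3 SD in both duplicates, also active in the earlier TRPC4 screen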); conditions: HEK293 TRPC6, membrane potential fluorescence, at 10 µM; activation: stronger effect = higher value; outcome: activation
[11] = target: Short transient receptor potential channel 6 (Mus musculus) (UniProt Q61143); experiment: positive modulators of mouse TRPC6 channel – HEK293 cells, membrane potential dye, duplicate, selectivity assay for TRPC4 potentiator project, confirmation (AID 434952;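 active = compound raising the membrane signal above positive-control mean plus 3 SD in both repeats, and a primary screen hit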); conditions: HEK293 TRPC6, membrane potential dye fluorescence, at 10 µM, maximal acetylcholine added after compound; stronger effect = higher value
[12] = target: Short transient receptor potential channel 4 (Mus musculus) (UniProt Q9QUQ5); experiment: calcium flux activators in TRPC4/5HT1a cells, counter-screen for TRPC4 activator project, cell-based, second counter screen, HEK293 TRPC4/5HT1a, Fluo-4 (AID 434977;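 active = calcium signal rise above buffer-control mean plus 5 SD in both duplicates, and also a hit in the primary screen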); conditions: Fluo-4 calcium flux, at 10 µM; stronger effect = higher value
[13] = serotonin-gated TRPC4 signal block – cell-based, second counter screen, HEK293 TRPC4/5HT1a, Fluo-4, counter-screen for TRPC4 inhibitor project, confirmation (AID 434978;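 active = primary screen active whose calcium signal fell more than 3 SD beyond the full-serotonin control mean in both duplicate plates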;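 for outcome: serotonin given first at submaximal then at maximal dose after compound preincubation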); conditions: Fluo-4 calcium flux, at 10 µM, serotonin added to trigger calcium flux; stronger effect = higher value
[14] = system: TRPC4 (mouse), co-expressed with 5HT1a in HEK293; experiment: enhancement of serotonin-evoked TRPC4 response – cell-based, second counter screen, HEK293 TRPC4/5HT1a, Fluo-4, counter-screen for TRPC4 potentiator project, confirmation (AID 434979;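 active = signal rise over 3 SD above mean of control wells given weak agonist, in both repeats and first screen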); conditions: Fluo-4 calcium flux, at 10 µM, serotonin added at its EC20 dose; stronger effect = higher value
[15] = nonspecific calcium rise without TRPC4 – cell-based, HEK293 mu-opioid receptor line, counter-screen for TRPC4 activator project, confirmation (AID 449723;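 active = hit in primary screen, with calcium signal over 5 SD above buffer well mean in both duplicates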;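 note: counter screen cells carry the mu-opioid receptor alone and lack TRPC4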); conditions: HEK293 mu-opioid cells, Fluo-4 calcium fluorescence, at 10 µM; stronger effect = higher value
[16] = nonspecific potentiation of DAMGO calcium response – cell-based, HEK293 mu-opioid receptor line, counter-screen for TRPC4 allosteric potentiator project, confirmation (AID 449724;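 active = calcium signal rise more than 3 SD above the low-dose agonist control mean, in both duplicate plates and the primary screen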); conditions: HEK293 mu-opioid receptor cells, Fluo-4 calcium flux, at 10 µM, compound added before EC20 DAMGO stimulus; stronger effect = higher value

Row | Compound | outcome [1] | outcome [2] | outcome [3] | outcome [4] | outcome [5] | outcome [6] | outcome [7] | outcome [8] | outcome [9] | outcome [10] | outcome [11] | outcome [12] | outcome [13] | outcome [14] | outcome [15] | outcome [16] | inhibition [5] | inhibition [9] | inhibition [6] | inhibition [13]
1 | CCCOc1cccc(C(=O)NCCNC(=O)c2ccco2)c1 | inactive | inactive | inactive | inactive | inactive | inactive | inactive | inactive | inactive | inactive | inactive | inactive | inactive | inactive | inactive | inactive |  |  |  | 
2 | CCCCNCc1cc(Cl)c(OCCC)c(OCC)c1 | inactive | inactive | inactive | inactive |  | inactive | inactive | inactive | inactive | inactive | inactive | inactive | inactive | inactive | inactive | inactive | 86% (active) |  |  | 
3 | COc1ccc(C(c2nnnn2C2CCCC2)N2CCN(c3ccccc3)CC2)cc1 (stereo unspecified) | inactive | inactive | inactive | inactive |  | inactive | inactive | inactive | inactive | inactive | inactive | inactive | inactive | inactive | inactive | inactive | 52% (active) |  |  | 
4 | Cc1cc(Nc2cccc(O)c2)c2ccccc2n1 | inactive | inactive | inactive | inactive |  | inactive | inactive | inactive |  | inactive | inactive | inactive | inactive | inactive | inactive | inactive | 86% (active) | 55% (active) |  | 
5 | Cc1ccc(-c2c[n+](Cc3cccc(Cl)c3)c3n2CCC3)cc1 | inactive | inactive | inactive | inactive |  |  | inactive | inactive | inactive | inactive | inactive | inactive |  | inactive | inactive | inactive | 93% (active) |  | 76% (active) | 14.8% (active)
6 | Cc1cc([N+](=O)[O-])ccc1NCc1ccco1 | inactive | inactive | inactive | inactive |  | inactive | inactive | inactive | inactive | inactive | inactive | inactive |  | inactive | inactive | inactive | 92% (active) |  |  | 14.5% (active)
7 | Cc1cc(-c2cn3ccccc3n2)c(C)n1-c1ccccc1 | inactive | inactive | inactive | inactive |  |  | inactive | inactive | inactive | inactive | inactive | inactive | inactive | inactive | inactive | inactive | 101% (active) |  | 40% (active) | 
8 | COc1cc(CNCCCN2CCOCC2)cc(Br)c1OCc1ccc(Cl)cc1 | inactive | inactive | inactive | inactive | inactive | inactive | inactive | inactive |  | inactive | inactive | inactive |  | inactive | inactive | inactive |  | 51% (active) |  | 23.6% (active)
9 | CCOC(=O)C1(CCOc2ccccc2)CCN(Cc2cccs2)CC1 | inactive | inactive | inactive | inactive |  | inactive | inactive | inactive | inactive | inactive | inactive | inactive | inactive | inactive | inactive | inactive | 80% (active) |  |  | 
10 | Cc1cccn2cc(-c3c[nH]c4ccccc34)nc12 | inactive | inactive | inactive | inactive | inactive | inactive | inactive | inactive |  | inactive | inactive | inactive |  | inactive | inactive | inactive |  | 33% (active) |  | 35.1% (active)
11 | O=C(O)c1ccc(N/N=C/c2ccc(-c3cccc(Cl)c3)o2)cc1 | inactive | inactive | inactive | inactive |  |  | inactive | inactive | inactive | inactive | inactive | inactive | inactive | inactive | inactive | inactive | 87% (active) |  | 42% (active) | 
12 | COc1ccc(/C=C2\SC(=S)N(C(Cc3ccccc3)C(=O)O)C2=O)cc1 (stereo unspecified) | inactive | inactive | inactive | inactive |  | inactive | inactive | inactive | inactive | inactive | inactive | inactive |  | inactive | inactive | inactive | 88% (active) |  |  | 32.2% (active)
13 | Cn1c(=O)c2c(nc(SCc3cccnc3)n2Cc2ccc(F)cc2)n(C)c1=O | inactive | inactive | inactive | inactive |  | inactive | inactive | inactive | inactive | inactive | inactive | inactive |  | inactive | inactive | inactive | 79% (active) |  |  | 22.8% (active)
14 | CCCc1nc(SC2CCCC2)c2c(=O)n(C)c(=O)n(C)c2n1 | inactive | inactive | inactive | inactive | inactive | inactive | inactive | inactive | inactive | inactive | inactive | inactive |  | inactive | inactive | inactive |  |  |  | 39.1% (active)
15 | CCOC(=O)C1(CCOc2ccccc2)CCN(Cc2cccn2-c2ncccn2)CC1 | inactive | inactive | inactive | inactive |  |  | inactive | inactive |  | inactive | inactive | inactive | inactive | inactive | inactive | inactive | 86% (active) | 52.5% (active) | 43% (active) | 
16 | O=C(Nc1ccccc1Oc1cccnc1)C1CCCN(Cc2ccc(F)cc2)C1 (stereo unspecified) | inactive | inactive | inactive | inactive |  |  | inactive | inactive | inactive | inactive | inactive | inactive |  | inactive | inactive | inactive | 87% (active) |  | 43% (active) | 30.2% (active)
